# Assay results: PubChem BioAssay AID1159580 (chemical genetic matrix, 2015)
# The campaign covered roughly 5,500 compounds. About 2,000 (36%) were called active. Another 18% or so got no clear call; they are omitted. The list shows a part of the results. Unmarked numbers belong to inactive results. Rule as the data show it: active = normalized growth mostly below about 0.91 (no sharp cut-off); inconclusive = no clear call, values can overlap the other calls; inactive = mostly above about 0.92.
# Test: chemical genetic growth profiling, strain panel (AID 1159580);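 also: tested at 20 µM; growth read once vehicle control cultures reached saturation at 30 °C; 1 = growth at the plate median or of vehicle wells; lower values mean less growth of the strain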
# Conditions: growth OD
smiles,measurement,setting,value
CC(C(=O)O)c1ccc(-c2ccccc2)c(F)c1 (configuration not stated),normalized growth,"S. cerevisiae deletion strains, locus YJR043C, strain POL32, active compounds read low",0.979
same,normalized growth,"S. cerevisiae deletion strains, locus YJR066W, strain TOR1, active compounds read low",0.762 (active)
same,normalized growth,"S. cerevisiae deletion strains, locus YJR075W, strain HOC1, active compounds read low",0.978
same,normalized growth,"S. cerevisiae deletion strains, locus YKL009W, strain mrt4, active compounds read low",0.899
same,normalized growth,"S. cerevisiae deletion strains, locus YKL068W, active compounds read low",0.912 (active)
same,normalized growth,"S. cerevisiae deletion strains, locus YKL085W, strain MDH1 (second series), active compounds read low",0.919 (active)
same,normalized growth,"S. cerevisiae deletion strains, locus YKL085W, strain MDH1, active compounds read low",0.919 (active)
same,normalized growth,"S. cerevisiae deletion strains, locus YKL160W, strain elf1, active compounds read low",1.03
same,normalized growth,"S. cerevisiae deletion strains, locus YKR001C, strain vps1, active compounds read low",0.827 (active)
same,normalized growth,"S. cerevisiae deletion strains, locus YKR026C, strain gcn3, active compounds read low",0.977
same,normalized growth,"S. cerevisiae deletion strains, locus YKR091W, strain srl3, active compounds read low",0.988
same,normalized growth,"S. cerevisiae deletion strains, locus YLL001W, strain dnm1, active compounds read low",1.02
same,normalized growth,"S. cerevisiae deletion strains, locus YLL026W, active compounds read low",0.987
same,normalized growth,"S. cerevisiae deletion strains, locus YLL041C, strain sdh2, active compounds read low",0.97
same,normalized growth,"S. cerevisiae deletion strains, locus YLR027C, strain aat2, active compounds read low",0.976
same,normalized growth,"S. cerevisiae deletion strains, locus YLR039C, strain RIC1, active compounds read low",0.79
same,normalized growth,"S. cerevisiae deletion strains, locus YLR058C, strain SHM2, active compounds read low",0.99
same,normalized growth,"S. cerevisiae deletion strains, locus YLR102C, strain apc9, active compounds read low",0.954
same,normalized growth,"S. cerevisiae deletion strains, locus YLR113W, strain HOG1, active compounds read low",0.62 (active)
same,normalized growth,"S. cerevisiae deletion strains, locus YLR221C, strain rsa3, active compounds read low",1
same,normalized growth,"S. cerevisiae deletion strains, locus YLR258W, strain gsy2, active compounds read low",0.983
same,normalized growth,"S. cerevisiae deletion strains, locus YLR262C, strain YPT6 (second series), active compounds read low",0.846 (active)
same,normalized growth,"S. cerevisiae deletion strains, locus YLR262C, strain YPT6, active compounds read low",0.773
same,normalized growth,"S. cerevisiae deletion strains, locus YLR268W, strain sec22, active compounds read low",0.955
same,normalized growth,"S. cerevisiae deletion strains, locus YLR320W, strain mms22, active compounds read low",1.05
same,normalized growth,"S. cerevisiae deletion strains, locus YLR330W, strain CHS5, active compounds read low",0.969
same,normalized growth,"S. cerevisiae deletion strains, locus YLR342W, strain FKS1 (second series), active compounds read low",0.936
same,normalized growth,"S. cerevisiae deletion strains, locus YLR342W, strain FKS1, active compounds read low",0.984
same,normalized growth,"S. cerevisiae deletion strains, locus YLR357W, strain rsc2, active compounds read low",1.01
same,normalized growth,"S. cerevisiae deletion strains, locus YLR370C, strain arc18, active compounds read low",0.989
same,normalized growth,"S. cerevisiae deletion strains, locus YLR371W, strain rom2, active compounds read low",0.996
same,normalized growth,"S. cerevisiae deletion strains, locus YLR384C, strain iki3, active compounds read low",1.01
same,normalized growth,"S. cerevisiae deletion strains, locus YLR418C, strain cdc73, active compounds read low",1.01
same,normalized growth,"S. cerevisiae deletion strains, locus YML016C, strain PPZ1, active compounds read low",0.981
same,normalized growth,"S. cerevisiae deletion strains, locus YML032C, strain rad52, active compounds read low",0.951
same,normalized growth,"S. cerevisiae deletion strains, locus YML120C, strain ndi1, active compounds read low",0.996
same,normalized growth,"S. cerevisiae deletion strains, locus YML124C, strain tub3, active compounds read low",0.96
same,normalized growth,"S. cerevisiae deletion strains, locus YMR058W, strain fet3, active compounds read low",0.994
same,normalized growth,"S. cerevisiae deletion strains, locus YMR078C, strain ctf18, active compounds read low",0.94
same,normalized growth,"S. cerevisiae deletion strains, locus YMR125W, strain sto1, active compounds read low",1
same,normalized growth,"S. cerevisiae deletion strains, locus YMR129W, active compounds read low",0.968
same,normalized growth,"S. cerevisiae deletion strains, locus YMR205C, strain PFK2, active compounds read low",1.03
same,normalized growth,"S. cerevisiae deletion strains, locus YMR223W, strain ubp8, active compounds read low",1.02
same,normalized growth,"S. cerevisiae deletion strains, locus YMR231W, strain pep5, active compounds read low",0.969
same,normalized growth,"S. cerevisiae deletion strains, locus YMR307W, strain GAS1, active compounds read low",0.938
same,normalized growth,"S. cerevisiae deletion strains, locus YNL067W, strain RPL9B, active compounds read low",0.974
same,normalized growth,"S. cerevisiae deletion strains, locus YNL071W, strain lat1, active compounds read low",0.985
same,normalized growth,"S. cerevisiae deletion strains, locus YNL183C, strain NPR1, active compounds read low",0.783 (active)
same,normalized growth,"S. cerevisiae deletion strains, locus YNL209W, strain ssb2, active compounds read low",1.01
same,normalized growth,"S. cerevisiae deletion strains, locus YNL233W, strain BNI4, active compounds read low",0.991
same,normalized growth,"S. cerevisiae deletion strains, locus YNL248C, strain rpa49, active compounds read low",0.817 (active)
same,normalized growth,"S. cerevisiae deletion strains, locus YNL250W, strain rad50, active compounds read low",0.908
same,normalized growth,"S. cerevisiae deletion strains, locus YNL271C, strain bni1, active compounds read low",0.888 (active)
same,normalized growth,"S. cerevisiae deletion strains, locus YNL298W, strain CLA4, active compounds read low",0.792 (active)
same,normalized growth,"S. cerevisiae deletion strains, locus YNL307C, strain MCK1, active compounds read low",0.947
same,normalized growth,"S. cerevisiae deletion strains, locus YNL322C, strain KRE1 (second series), active compounds read low",0.964
same,normalized growth,"S. cerevisiae deletion strains, locus YNL322C, strain KRE1, active compounds read low",0.975
same,normalized growth,"S. cerevisiae deletion strains, locus YNR049C, strain mso1, active compounds read low",0.981
same,normalized growth,"S. cerevisiae deletion strains, locus YNR052C, strain pop2, active compounds read low",0.952
same,normalized growth,"S. cerevisiae deletion strains, locus YOL012C, strain htz1",1.06
same,normalized growth,"S. cerevisiae deletion strains, locus YOL147C, strain pex11, active compounds read low",0.969
same,normalized growth,"S. cerevisiae deletion strains, locus YOR001W, strain rrp6, active compounds read low",0.95
same,normalized growth,"S. cerevisiae deletion strains, locus YOR061W, strain CKA2, active compounds read low",0.973
same,normalized growth,"S. cerevisiae deletion strains, locus YOR069W, strain VPS5, active compounds read low",0.994
same,normalized growth,"S. cerevisiae deletion strains, locus YOR070C, strain gyp1, active compounds read low",1
same,normalized growth,"S. cerevisiae deletion strains, locus YOR080W, strain dia2, active compounds read low",1.01
same,normalized growth,"S. cerevisiae deletion strains, locus YOR083W, strain WHI5, active compounds read low",1.03
same,normalized growth,"S. cerevisiae deletion strains, locus YOR106W, strain vam3, active compounds read low",0.994
same,normalized growth,"S. cerevisiae deletion strains, locus YOR136W, strain idh2, active compounds read low",0.989
same,normalized growth,"S. cerevisiae deletion strains, locus YOR144C, strain elg1, active compounds read low",0.965
same,normalized growth,"S. cerevisiae deletion strains, locus YOR184W, strain ser1, active compounds read low",0.972
same,normalized growth,"S. cerevisiae deletion strains, locus YOR231W, strain MKK1, active compounds read low",0.732 (active)
same,normalized growth,"S. cerevisiae deletion strains, locus YOR265W, strain rbl2, active compounds read low",1
same,normalized growth,"S. cerevisiae deletion strains, locus YOR270C, strain vph1, active compounds read low",1.05
same,normalized growth,"S. cerevisiae deletion strains, locus YOR290C, strain snf2, active compounds read low",0.97
same,normalized growth,"S. cerevisiae deletion strains, locus YOR316C, strain cot1, active compounds read low",0.965
same,normalized growth,"S. cerevisiae deletion strains, locus YPL051W, strain arl3, active compounds read low",0.981
same,normalized growth,"S. cerevisiae deletion strains, locus YPL078C, strain atp4, active compounds read low",1
same,normalized growth,"S. cerevisiae deletion strains, locus YPL106C, strain sse1, active compounds read low",1.05
same,normalized growth,"S. cerevisiae deletion strains, locus YPL240C, strain hsp82, active compounds read low",0.985
same,normalized growth,"S. cerevisiae deletion strains, locus YPL256C, strain CLN2, active compounds read low",0.736 (active)
same,normalized growth,"S. cerevisiae deletion strains, locus YPR119W, strain clb2, active compounds read low",0.95
same,normalized growth,"S. cerevisiae deletion strains, locus YPR141C, strain kar3, active compounds read low",0.913 (active)
same,normalized growth,"S. cerevisiae deletion strains, locus YPR163C, strain tif3, active compounds read low",0.957
same,normalized growth,"S. cerevisiae deletion strains, locus YPR167C, strain met16, active compounds read low",0.962
same,normalized growth,"S. cerevisiae deletion strains, strain wtn01, active compounds read low",0.971
same,normalized growth,"S. cerevisiae strains, strain wild type, active compounds read low",0.968
